# ± gives the standard deviation of the averaged measurements.
# System: Serratia marcescens K904 PosmB-luxCDABE reporter (pMQ747)
# Assay: PosmB-lux reporter fold induction (RLU/OD600 relative to no-compound control), highest over Biolog concentrations; higher = stronger reporter activation
# Conditions: ΔrcsB mutant CMS5177; 4 h
# Description: (§1)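 Serratia marcescens K904 (wild type) or its isogenic ΔrcsB mutant, carrying the Rcs-dependent PosmB-luxCDABE reporter plasmid pMQ747, was grown in LB at OD600 0.1 in Biolog Phenotype MicroArray plates PM11-20 for 4 h at 30-32°C. Each compound is present at 3-4 proprietary concentrations (not stated); per the Fig. S1 legend the value given is the highest fold over those wells. Three independent trials.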
row,SMILES,PosmB-lux reporter fold induction
1,"CC1(C)S[C@@H]2[C@H](NC(=O)C(C(=O)O)c3ccccc3)C(=O)N2[C@H]1C(=O)O (some centres not stated) [Carbenicillin] (Biolog plate: PM14, well positions: G5-8)",1.05 ± 0.096
2,"CN[C@H](CC(C)C)C(=O)N[C@H]1C(=O)N[C@@H](CC(N)=O)C(=O)N[C@H]2C(=O)N[C@H]3C(=O)N[C@H](C(=O)N[C@H](C(=O)O)c4cc(O)cc(O)c4-c4cc3ccc4O)[C@H](O)c3ccc(c(Cl)c3)Oc3cc2cc(c3O[C@@H]2O[C@H](CO)[C@@H](O)[C@H](O)[C@H]2O[C@H]2C[C@](C)(N)[C@H](O)[C@H](C)O2)Oc2ccc(cc2Cl)[C@H]1O [Vancomycin] (Biolog plate: PM12, well positions: C5-8)",1.21 ± 0.36
3,"N=C(NCCCCCCNC(=N)NC(=N)Nc1ccc(Cl)cc1)NC(=N)Nc1ccc(Cl)cc1 [chlorhexidine] (Biolog plate: PM19, well positions: C1-4)",1.19 ± 0.57
4,"Oc1c(Cl)cc(Cl)c2cccnc12 [5,7-Dichloro-8-hydroxyquinoline] (Biolog plate: PM15, well positions: C1-4)",1.43 ± 0.18
5,"N.N.N.N.N.N.[Cl-].[Cl-].[Cl-].[Co+3] [hexammine cobalt (III) chloride] (Biolog plate: PM19, well positions: H1-4)",1.35 ± 0.2
6,"CC(C)c1nc2nc(N)nc(N)c2nc1C(C)C [2,4-Diamino-6,7-diisopropyl-pteridine] (Biolog plate: PM12, well positions: E1-4)",2.91 ± 0.33

# System: Serratia marcescens K904 PosmB-luxCDABE reporter (pMQ747)
# Assay: PosmB-lux reporter fold induction (RLU/OD600 relative to no-compound control), highest over Biolog concentrations; higher = stronger Rcs reporter activation
# Conditions: wild type K904; 4 h
# Description: as §1
row,SMILES,PosmB-lux reporter fold induction
1,"CC1(C)S[C@@H]2[C@H](NC(=O)C(C(=O)O)c3ccccc3)C(=O)N2[C@H]1C(=O)O (some centres not stated) [Carbenicillin] (Biolog plate: PM14, well positions: G5-8)",42 ± 28
2,"CSCCC(N)C(=O)NO (racemic) [DL-methionine hydroxamate] (Biolog plate: PM17, well positions: F5-8)",1.74 ± 0.48
3,"NC[C@H]1O[C@H](O[C@H]2[C@H](O)[C@@H](O[C@H]3O[C@H](CO)[C@@H](O)[C@H](N)[C@H]3O)[C@H](N)C[C@@H]2N)[C@H](N)C[C@@H]1O [Tobramycin] (Biolog plate: PM12, well positions: F1-4)",1.6 ± 0.2
4,"CO[C@@H]1[C@@H](O[C@@H]2O[C@H](C)[C@@H](O[C@H]3C[C@@](C)(O)[C@@H](OC(=O)CC(C)C)[C@H](C)O3)[C@H](N(C)C)[C@H]2O)[C@@H](CC=O)C[C@@H](C)[C@@H](O)/C=C/C=C/C[C@@H](C)OC(=O)C[C@H]1OC(C)=O [josamycin] (Biolog plate: PM19, well positions: A2-4)",1.27 ± 0.74
5,"NC(CO)C(=O)NNCc1ccc(O)c(O)c1O (configuration not stated) [Benserazide] (Biolog plate: PM20, well positions: A9-12)",1.16 ± 0.17
6,"CCOc1ccc2ccccc2c1C(=O)N[C@@H]1C(=O)N2[C@@H]1SC(C)(C)[C@@H]2C(=O)O [Nafcillin] (Biolog plate: PM11, well positions: D9-12)",2.29 ± 0.21
7,"CCN(CC)CCOC(=O)c1ccc(N)cc1 [Procaine] (Biolog plate: PM15, well positions: A2-4)",1.21 ± 0.28
8,"c1ccc(-c2nn(-c3ccccc3)[n+](-c3cccc4ccccc34)n2)cc1 [tetrazolium violet] (Biolog plate: PM20, well positions: B9-12)",0.453 ± 0.17
9,"Cc1cc(C)nc(NS(=O)(=O)c2ccc(N)cc2)n1 [Sulfamethazine] (Biolog plate: PM12, well positions: D5-8)",3.6 ± 0.65
10,"CO[C@H]1/C=C/O[C@@]2(C)Oc3c(C)c(O)c4c(O)c(cc(O)c4c3C2=O)NC(=O)/C(C)=C\C=C\[C@H](C)[C@H](O)[C@@H](C)[C@@H](O)[C@@H](C)[C@H](OC(C)=O)[C@@H]1C [rifamycin SV] (Biolog plate: PM16, well positions: E9-12)",4.24 ± 0.58
11,"CO[C@@]1(NC(=O)C(C(=O)O)c2ccc(O)cc2)C(=O)N2C(C(=O)O)=C(CSc3nnnn3C)CO[C@@H]21 (some centres not stated) [Moxalactam] (Biolog plate: PM13, well positions: H5-8)",1.69 ± 0.24
12,"Nc1ccc(S(=O)(=O)Nc2ccc(Cl)nn2)cc1 [sulfachloro-pyridazine] (Biolog plate: PM17, well positions: C5-8)",1.46 ± 0.31
13,"CCn1cc(C(=O)O)c(=O)c2cc(F)c(N3CCNC(C)C3)c(F)c21 (configuration not stated) [Lomefloxacin] (Biolog plate: PM11, well positions: B9-12)",1.5 ± 0.2
14,"[Cl-].[Cs+] [Cesium chloride] (Biolog plate: PM13, well positions: F1-4)",1.41 ± 0.16
15,"CN[C@H](CC(C)C)C(=O)N[C@H]1C(=O)N[C@@H](CC(N)=O)C(=O)N[C@H]2C(=O)N[C@H]3C(=O)N[C@H](C(=O)N[C@H](C(=O)O)c4cc(O)cc(O)c4-c4cc3ccc4O)[C@H](O)c3ccc(c(Cl)c3)Oc3cc2cc(c3O[C@@H]2O[C@H](CO)[C@@H](O)[C@H](O)[C@H]2O[C@H]2C[C@](C)(N)[C@H](O)[C@H](C)O2)Oc2ccc(cc2Cl)[C@H]1O [Vancomycin] (Biolog plate: PM12, well positions: C5-8)",5.39 ± 2
16,"CN[C@@H]1[C@@H](O[C@H]2O[C@H](CO)[C@@H](N)[C@H](O)[C@H]2O)OC2C[C@@H](N)[C@@H](O[C@H]3[C@H](O)[C@@H](O)[C@H](N)C[C@@H]3N)OC2[C@@H]1O (some centres not stated) [apramycin] (Biolog plate: PM20, well positions: A5-8)",1.85 ± 0.71
17,"CCCCCCCCCCCC[N+](C)(C)CCCS(=O)(=O)[O-] [lauryl sulfobetaine] (Biolog plate: PM19, well positions: G1-4)",2.95 ± 1.1
18,"CCCCCCCC[N+](C)(CCCCCCCC)CCCCCCCC [methyltrioctyl-ammonium chloride] (Biolog plate: PM19, well positions: B1-4)",1.17 ± 0.32

row,SMILES,PosmB-lux reporter fold induction
1,"N=C(NCCCCCCNC(=N)NC(=N)Nc1ccc(Cl)cc1)NC(=N)Nc1ccc(Cl)cc1 [chlorhexidine] (Biolog plate: PM19, well positions: C1-4)",1.21 ± 0.081
2,"Oc1c(Cl)cc(Cl)c2cccnc12 [5,7-Dichloro-8-hydroxyquinoline] (Biolog plate: PM15, well positions: C1-4)",2.24 ± 0.92
3,"[Cl-].[Li+] [lithium chloride] (Biolog plate: PM17, well positions: F1-4)",1.51 ± 0.57
4,"N.N.N.N.N.N.[Cl-].[Cl-].[Cl-].[Co+3] [hexammine cobalt (III) chloride] (Biolog plate: PM19, well positions: H1-4)",1.64 ± 0.12
5,"CCCCCCCCCCCC[N+](C)(C)C [Dodecyltrimethyl ammonium bromide] (Biolog plate: PM12, well positions: H9-12)",2.03 ± 0.22
6,"Cc1ncc([N+](=O)[O-])n1CC(O)CCl (configuration not stated) [ornidazole] (Biolog plate: PM20, well positions: C9-12)",1.61 ± 0.055
7,"CC1(C)S[C@@H]2[C@H](NC(=O)[C@H](N)c3ccccc3)C(=O)N2[C@H]1C(=O)O [Ampicillin] (Biolog plate: PM13, well positions: A2-4)",1.39 ± 0.02
8,"CC1(C)S[C@@H]2[C@H](NC(=O)Cc3ccccc3)C(=O)N2[C@H]1C(=O)O [Penicillin G] (Biolog plate: PM12, well positions: A2-4)",1.66 ± 0.23
9,"NC(=O)N/N=C/c1ccc([N+](=O)[O-])o1 [5-Nitro-2-furaldehyde semicarbazone] (Biolog plate: PM15, well positions: E5-8)",1.67 ± 0.76
10,"CC(C)c1nc2nc(N)nc(N)c2nc1C(C)C [2,4-Diamino-6,7-diisopropyl-pteridine] (Biolog plate: PM12, well positions: E1-4)",2.38 ± 0.48
11,"C[n+]1cc2c3c(ccc2c2ccc4cc5c(cc4c21)OCO5)OCO3 [Sanguinarine] (Biolog plate: PM14, well positions: A9-12)",1.83 ± 0.71
12,"[Na+].[O]=[V](=[O])[O-] [Sodium metavanadate] (Biolog plate: PM14, well positions: F9-12)",3.94 ± 1.2
13,"Nc1ncn([C@@H]2O[C@H](CO)[C@@H](O)[C@H]2O)c(=O)n1 [5-azacytidine] (Biolog plate: PM16, well positions: E5-8)",1.15 ± 0.41
14,"CNC(C)C1CCC(N)C(OC2C(N)CC(N)C(OC3OCC(C)(O)C(NC)C3O)C2O)O1 (configuration not stated) [Gentamicin] (Biolog plate: PM11, well positions: G5-8)",1.41 ± 0.081
15,"CN(C)[C@@H]1C(O)=C(C(N)=O)C(=O)[C@@]2(O)C(O)=C3C(=O)c4c(O)ccc(Cl)c4[C@@H](O)[C@H]3C[C@@H]12 [Demeclocycline] (Biolog plate: PM11, well positions: D5-8)",1.53 ± 0.45
16,"Cc1cc(O)cc(C)c1Cl [chloroxylenol] (Biolog plate: PM16, well positions: H5-8)",2.08 ± 0.6
17,"NC(CO)C(=O)NO (racemic) [D,L-Serine hydroxamate] (Biolog plate: PM12, well positions: C9-12)",3.63 ± 0.5
18,"CC1COc2c(N3CCN(C)CC3)c(F)cc3c(=O)c(C(=O)O)cn1c23 (configuration not stated) [Ofloxacin] (Biolog plate: PM11, well positions: H9-12)",1.25 ± 0.35

# — the supplement of paper PMC9942566
